Experimental findings from PubChem BioAssay (Tox21) are described below.

Where “and” joins values, the source holds several entries; their conditions need not be identical. Identical values can stand only once. Inconclusive results are not listed. Some compounds were tested as several samples or in several runs, with calls that do not always agree. Calls of active or inactive are those of the source. Calls follow the shape of the dose curve; as a rule, active = well fitted inhibition curve with a large enough effect in the repeat runs; inconclusive = weak or mixed curves; inactive = no such curve, though single readings can be large or run the other way.
% is scaled to controls: 0 for no effect and ±100 for the full control effect; potency is read from the fitted curve at half-maximal effect.

Chain of Cytochrome P450 1A2 (Homo sapiens) (P05177 whole entry, looked up): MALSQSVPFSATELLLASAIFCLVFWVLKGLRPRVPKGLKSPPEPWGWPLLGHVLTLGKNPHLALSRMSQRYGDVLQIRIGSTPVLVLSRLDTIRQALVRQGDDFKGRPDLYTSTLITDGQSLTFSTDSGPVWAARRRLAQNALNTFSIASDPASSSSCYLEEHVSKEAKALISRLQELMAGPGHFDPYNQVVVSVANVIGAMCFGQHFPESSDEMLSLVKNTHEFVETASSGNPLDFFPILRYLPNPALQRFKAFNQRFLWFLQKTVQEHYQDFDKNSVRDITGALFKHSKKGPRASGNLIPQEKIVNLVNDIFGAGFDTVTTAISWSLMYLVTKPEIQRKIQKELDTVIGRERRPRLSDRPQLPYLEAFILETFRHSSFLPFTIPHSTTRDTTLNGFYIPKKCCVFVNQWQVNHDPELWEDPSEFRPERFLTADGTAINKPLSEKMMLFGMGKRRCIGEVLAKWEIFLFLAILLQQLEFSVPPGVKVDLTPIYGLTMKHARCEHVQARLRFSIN

The target in the first test is Cytochrome P450 2C19 (Homo sapiens) (UniProt P33261). Kind of test: Cytochrome P450 Family 2 Subfamily C Member 19 (CYP2C19) small molecule antagonists: luciferase reporter qHTS assay (AID 1671197). Also: nearly all actives have a fitted effect of over 65% in size. The settings on record: P450-Glo CYP2C19 enzyme, luciferin luminescence, 1 h; series mostly up to 115 µM; activity change, negative = inhibition: at the top concentration. The procedure, abridged: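 P450-Glo CYP2C19 screening system; proluciferin substrate; DMSO compound stocks; 10 min RT preincubation; NADPH regeneration, 1 h at 37C; luciferin detection reagent, 20 min RT; luminescence as RLU.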
Chain of Cytochrome P450 2C19 (Homo sapiens) (P33261 whole entry, looked up): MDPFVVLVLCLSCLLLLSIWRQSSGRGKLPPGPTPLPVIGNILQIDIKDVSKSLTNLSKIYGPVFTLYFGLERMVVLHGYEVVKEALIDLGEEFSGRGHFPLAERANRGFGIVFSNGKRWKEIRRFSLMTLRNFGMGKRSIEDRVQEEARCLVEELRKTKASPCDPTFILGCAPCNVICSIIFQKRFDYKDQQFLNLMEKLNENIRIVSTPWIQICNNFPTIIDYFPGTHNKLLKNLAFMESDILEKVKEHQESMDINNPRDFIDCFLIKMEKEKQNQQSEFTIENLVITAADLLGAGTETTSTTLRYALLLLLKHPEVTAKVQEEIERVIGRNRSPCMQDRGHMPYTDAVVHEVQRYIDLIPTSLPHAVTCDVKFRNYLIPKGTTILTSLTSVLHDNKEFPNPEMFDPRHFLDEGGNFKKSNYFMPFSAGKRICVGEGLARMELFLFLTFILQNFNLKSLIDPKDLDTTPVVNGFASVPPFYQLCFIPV
As to `CN1C(=O)CCS(=O)(=O)C1c1ccc(Cl)cc1` (stereo not given), the Potency is 28.3 µM (active).
Regarding `CNc1cnn(-c2cccc(C(F)(F)F)c2)c(=O)c1Cl`, the Potency is 6.85 µM (active) and 31.7 µM (active).
In the case of `Cc1cccc(N)c1C`, the Potency result is “inactive and 31.7 µM (active)”.
Regarding `CCOc1ccc(N)cc1`, the Potency is 40 µM (active) and inactive.
In the case of `O=[N+]([O-])c1ccc(Cl)c(Cl)c1`, the Potency was 71.1 µM (active) and inactive.
Still for that read-out and setting: with `CNC(=O)O/N=C/C(C)(C)SC` the figure was 40.3 µM (active) and inactive; with `OCC(O)CCl` (stereo not given), 79.6 µM (active) and inactive; with `FC(F)(F)c1ccc(Cl)cc1`, “inactive”.
As to `CCCCCCCCCCCCCCCCCC(=O)O`, the Potency was 281 nM (active) and inactive.
With `CCCCC(CC)C(=O)Cl` (stereo not given), the “activity change, negative = inhibition” value was -2.52% (inactive).
With `CCOP(=S)(OCC)Oc1ccc([N+](=O)[O-])cc1`, the Potency was 128 nM (active) and 109 nM (active).
As to `Nc1ncc([N+](=O)[O-])s1`, the Potency is 71.6 µM (active) and 50.2 µM (active).
The same measure, in the same setting: with `CC12CC1(C)C(=O)N(c1cc(Cl)cc(Cl)c1)C2=O` (stereo not given) the figure was 22.4 µM (active).
On the same count and under the same terms, with `Sc1ccccc1` the figure was 18.1 µM (active) and 40.1 µM (active).
As to `Cc1ccc(O)c(C)c1`, the “activity change, negative = inhibition” value is -23.2% (inactive).
Turning to `CC(C)CCCCCCOC(=O)c1ccccc1C(=O)OCCCCCCC(C)C`, the Potency is 71 µM (active).
As to `CNC(=O)O/N=C/C(C)(C)S(C)(=O)=O`, the “activity change, negative = inhibition” value is -12.7% (inactive).
As to `O=[N+]([O-])c1ccc(Cl)cc1`, the Potency result is “inactive”.
For the compound `Cc1ccc(N)cc1`, the Potency is 35.8 µM (active) and 38.6 µM (active) and 31.7 µM (active).
Regarding `Nc1ccc(N)cc1`, the Potency was 34.7 µM (active) [middle of 4 runs].
For the compound `ClC(Cl)c1ccccc1`, the Potency is 40.6 µM (active) and inactive.
With `CSc1nnc(C(C)(C)C)c(=O)n1N`, the Potency result was “inactive”.

For the next test, the target named is Cytochrome P450 2C9 (Homo sapiens) (UniProt P11712). Kind of test: Cytochrome P450 Family 2 Subfamily C Member 9 (CYP2C9) small molecule antagonists: luciferase reporter qHTS assay (AID 1671198). Also: nearly all actives have a fitted effect of over 50% in size. The conditions noted are these: P450-Glo CYP2C9 enzyme assay, luciferin luminescence; series mostly up to 115 µM; activity change, negative = inhibition: at the top concentration. Put shortly: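 P450-Glo proluciferin substrate with CYP2C9 enzyme; 10 min RT preincubation, then NADPH regeneration 1 h at 37C; luciferin detection reagent 20 min RT, luminescence in relative luminescence units.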
Chain of Cytochrome P450 2C9 (Homo sapiens) (P11712 whole entry, looked up): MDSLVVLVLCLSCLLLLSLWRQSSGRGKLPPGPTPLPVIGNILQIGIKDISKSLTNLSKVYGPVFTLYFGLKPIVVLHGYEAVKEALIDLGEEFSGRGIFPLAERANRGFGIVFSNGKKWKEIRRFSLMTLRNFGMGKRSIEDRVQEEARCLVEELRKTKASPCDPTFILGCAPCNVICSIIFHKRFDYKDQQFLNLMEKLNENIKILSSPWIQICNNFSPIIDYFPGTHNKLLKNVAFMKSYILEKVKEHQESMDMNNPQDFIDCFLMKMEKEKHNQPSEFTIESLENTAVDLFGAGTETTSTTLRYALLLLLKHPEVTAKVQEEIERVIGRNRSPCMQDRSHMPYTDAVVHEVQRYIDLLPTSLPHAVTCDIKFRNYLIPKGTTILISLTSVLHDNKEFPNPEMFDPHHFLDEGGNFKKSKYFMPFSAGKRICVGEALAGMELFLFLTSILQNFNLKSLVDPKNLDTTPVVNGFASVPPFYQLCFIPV
Background: A reporter such as luciferase makes a cellular process visible.
Regarding `CN1C(=O)CCS(=O)(=O)C1c1ccc(Cl)cc1` (stereo not given), the Potency result is “inactive”.
On the same count and under the same terms, with `Cc1ccccc1N` the figure was 40.7 µM (active) and 79.6 µM (active) and 35.6 µM (active); with `COc1cc(-c2ccc(N)c(OC)c2)ccc1N`, 12.7 µM (active) [middle of 4 runs].
As for `OCC(O)CCl` (stereo not given), the “activity change, negative = inhibition” value was -9.12% (inactive).
Take `FC(F)(F)c1ccc(Cl)cc1`: the Potency entry is “inactive”.
As to `CCCCCCCCCCCCCCCCCC(=O)O`, the Potency is 1.12 µM (active) and inactive.
On the same count and under the same terms, with `COc1nc(NC(C)C)nc(NC(C)C)n1` the entry was “inactive”; with `CCCCC(CC)C(=O)Cl` (stereo not given), “inactive”.
Consider `CCOP(=S)(OCC)Oc1ccc([N+](=O)[O-])cc1`, for which the Potency was 1.61 µM (active) and 976 nM (active).
`Nc1ncc([N+](=O)[O-])s1`: the Potency was 63.3 µM (active).
Turning to `Sc1ccccc1`, the Potency was 32.2 µM (active) and 31.9 µM (active) and 56.4 µM (active).
For the compound `NNc1ccccc1`, the Potency was 39.5 µM (active) and 39.8 µM (active) and 50.2 µM (active).
For `CNC(=O)O/N=C/C(C)(C)S(C)(=O)=O`, the “activity change, negative = inhibition” value is -7.54% (inactive).
In the case of `O=[N+]([O-])c1ccc(Cl)cc1`, the Potency result was “inactive”.
Still for that read-out and setting: with `Cl[C@H]1OCCO[C@@H]1Cl` the entry was “inactive”; with `Cc1ccc(N)cc1`, 40.2 µM (active); with `Nc1ccc(N)cc1`, 11.3 µM (active) and 28.3 µM (active) and 8.71 µM (active).
In the case of `ClC(Cl)c1ccccc1`, the Potency result is “inactive”.
As to `CSc1nnc(C(C)(C)C)c(=O)n1N`, the “activity change, negative = inhibition” value is -18.8% (inactive).

The target of another test is Cytochrome P450 1A2 (Homo sapiens) (UniProt P05177). Description: Cytochrome P450 Family 1 Subfamily A Member 2 (CYP1A2) small molecule antagonists: luciferase reporter qHTS assay (AID 1671199). Also: nearly all actives have a fitted effect of over 50% in size. The settings on record: P450-Glo CYP1A2 enzyme, luciferin luminescence, 1 h; series mostly up to 115 µM; activity change, negative = inhibition: at the top concentration. Put shortly:
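CYP1A2 turnover of a luminogenic substrate was quantified after 1 h with NADPH regeneration at room temperature. Furafylline served as positive control.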
Take `Cc1ccccc1N`: the Potency result was “inactive and 36.3 µM (active) and 31.7 µM (active)”.
The same measure, in the same setting: the same measure for `COc1cc(-c2ccc(N)c(OC)c2)ccc1N`: 1.79 µM (active) [middle of 4 runs]; for `CNc1cnn(-c2cccc(C(F)(F)F)c2)c(=O)c1Cl`: 5.44 µM (active) and 10 µM (active); for `Cc1cccc(N)c1C`: 36.9 µM (active) and 20 µM (active).
Same read-out and setting: with `CCOc1ccc(N)cc1` the figure was 35.7 µM (active); with `O=[N+]([O-])c1ccc(Cl)c(Cl)c1`, “inactive and 22.4 µM (active)”; with `CNC(=O)O/N=C/C(C)(C)SC`, “inactive”.
With `CCCCCCCCCCCCCCCCCC(=O)O`, the Potency is 2.5 µM (active) and inactive.
In the case of `COc1nc(NC(C)C)nc(NC(C)C)n1`, the Potency is 31.8 µM (active) and 28.3 µM (active).
Same read-out and setting: the same measure for `CCCCC(CC)C(=O)Cl` (stereo not given): “inactive and 63.3 µM (active)”; for `CCOP(=S)(OCC)Oc1ccc([N+](=O)[O-])cc1`: 1.02 µM (active) and 976 nM (active); for `CC12CC1(C)C(=O)N(c1cc(Cl)cc(Cl)c1)C2=O` (stereo not given): 9.99 µM (active) and 14.2 µM (active).
Still for that read-out and setting: with `Cc1ccc(O)c(C)c1` the figure was 70 µM (active) and 29.5 µM (active); with `CC(C)CCCCCCOC(=O)c1ccccc1C(=O)OCCCCCCC(C)C`, 63.2 µM (active).
On the same count and under the same terms, with `CNC(=O)O/N=C/C(C)(C)S(C)(=O)=O` the entry was “inactive”.
As to `O=[N+]([O-])c1ccc(Cl)cc1`, the Potency entry was “inactive”.
In the case of `Cl[C@H]1OCCO[C@@H]1Cl`, the Potency entry was “inactive”.
For `Cc1ccc(N)cc1`, the Potency is 28.4 µM (active) and 30.6 µM (active) and 25.2 µM (active).
Turning to `ClC(Cl)c1ccccc1`, the “activity change, negative = inhibition” value was -10% (inactive).
